In ChEMBL document CHEMBL1961873, “Compounds: GSK PKIS; Assays: Nanosyn kinase panel” (2012):

Legend:
[1] = target: Sphingosine kinase 1 (Homo sapiens) (UniProt Q9NYA1); conditions: at 1 µM;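 also: mean SPHK1 inhibition value reported from the GSK PKIS kinase panel screen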
[2] = target: T1, Sphingosine kinase 2 (Homo sapiens) (UniProt Q9NRA0); conditions: at 0.1 µM
T1 sequence (whole entry): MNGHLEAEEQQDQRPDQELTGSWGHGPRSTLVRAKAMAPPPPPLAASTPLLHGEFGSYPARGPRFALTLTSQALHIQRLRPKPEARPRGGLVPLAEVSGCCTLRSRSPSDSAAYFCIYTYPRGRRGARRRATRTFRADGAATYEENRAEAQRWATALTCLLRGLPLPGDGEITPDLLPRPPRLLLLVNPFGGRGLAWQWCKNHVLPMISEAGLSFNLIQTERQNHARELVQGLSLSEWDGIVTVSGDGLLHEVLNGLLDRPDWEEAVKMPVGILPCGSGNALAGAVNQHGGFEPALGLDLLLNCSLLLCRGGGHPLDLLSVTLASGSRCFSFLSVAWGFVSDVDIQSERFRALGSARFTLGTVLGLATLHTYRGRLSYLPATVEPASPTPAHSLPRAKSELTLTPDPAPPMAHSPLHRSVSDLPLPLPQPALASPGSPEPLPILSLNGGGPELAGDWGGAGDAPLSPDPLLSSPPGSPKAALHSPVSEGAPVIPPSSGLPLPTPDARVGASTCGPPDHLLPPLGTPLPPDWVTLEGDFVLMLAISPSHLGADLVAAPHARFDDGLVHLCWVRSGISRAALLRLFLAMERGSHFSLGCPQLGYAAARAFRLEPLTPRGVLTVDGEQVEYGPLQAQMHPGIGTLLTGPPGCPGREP

[3] = target: T1, Sphingosine kinase 2 (Homo sapiens); conditions: at 1 µM
[4] = target: Casein kinase II subunit alpha (Homo sapiens) (UniProt P68400); conditions: at 0.1 µM
Sequence of Casein kinase II subunit alpha (Homo sapiens) (P68400 whole entry, looked up): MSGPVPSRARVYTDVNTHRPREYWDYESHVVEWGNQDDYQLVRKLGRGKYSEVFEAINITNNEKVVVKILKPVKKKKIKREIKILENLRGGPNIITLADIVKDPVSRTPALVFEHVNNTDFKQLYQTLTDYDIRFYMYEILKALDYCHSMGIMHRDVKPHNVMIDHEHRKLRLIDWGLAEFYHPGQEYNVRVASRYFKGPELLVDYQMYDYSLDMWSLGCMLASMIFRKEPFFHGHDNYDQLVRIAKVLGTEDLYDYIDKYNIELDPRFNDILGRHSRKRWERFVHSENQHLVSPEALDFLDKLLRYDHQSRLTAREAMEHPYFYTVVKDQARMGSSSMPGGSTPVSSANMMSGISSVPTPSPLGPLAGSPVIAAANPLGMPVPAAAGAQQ

[5] = target: Casein kinase II subunit alpha (Homo sapiens) (UniProt P68400); conditions: at 1 µM
[6] = target: T2, Inhibitor of nuclear factor kappa-B kinase subunit alpha (Homo sapiens) (UniProt O15111); conditions: at 0.1 µM
T2 sequence (whole entry): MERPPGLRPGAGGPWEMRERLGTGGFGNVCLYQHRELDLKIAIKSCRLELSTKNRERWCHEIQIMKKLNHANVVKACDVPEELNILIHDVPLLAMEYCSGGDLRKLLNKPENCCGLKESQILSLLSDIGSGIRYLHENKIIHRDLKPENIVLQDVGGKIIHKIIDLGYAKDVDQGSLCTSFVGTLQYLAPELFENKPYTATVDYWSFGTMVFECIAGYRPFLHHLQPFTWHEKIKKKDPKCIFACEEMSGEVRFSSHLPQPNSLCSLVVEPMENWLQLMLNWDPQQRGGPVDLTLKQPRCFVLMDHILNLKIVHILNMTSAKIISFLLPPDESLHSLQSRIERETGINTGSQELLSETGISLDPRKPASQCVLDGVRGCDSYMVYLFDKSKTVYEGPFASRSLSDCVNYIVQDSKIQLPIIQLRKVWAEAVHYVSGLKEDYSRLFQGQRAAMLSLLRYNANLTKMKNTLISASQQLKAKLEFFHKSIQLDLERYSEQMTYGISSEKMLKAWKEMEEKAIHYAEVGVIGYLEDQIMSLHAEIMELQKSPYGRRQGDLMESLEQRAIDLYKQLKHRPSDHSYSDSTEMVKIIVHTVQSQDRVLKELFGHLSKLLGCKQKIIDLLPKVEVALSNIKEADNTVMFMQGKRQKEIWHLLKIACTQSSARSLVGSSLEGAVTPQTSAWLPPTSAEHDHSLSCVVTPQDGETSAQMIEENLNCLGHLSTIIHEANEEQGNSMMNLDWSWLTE

[7] = target: T3, Inhibitor of nuclear factor kappa-B kinase subunit beta (Homo sapiens) (UniProt O14920); conditions: at 0.1 µM
T3 sequence (whole entry): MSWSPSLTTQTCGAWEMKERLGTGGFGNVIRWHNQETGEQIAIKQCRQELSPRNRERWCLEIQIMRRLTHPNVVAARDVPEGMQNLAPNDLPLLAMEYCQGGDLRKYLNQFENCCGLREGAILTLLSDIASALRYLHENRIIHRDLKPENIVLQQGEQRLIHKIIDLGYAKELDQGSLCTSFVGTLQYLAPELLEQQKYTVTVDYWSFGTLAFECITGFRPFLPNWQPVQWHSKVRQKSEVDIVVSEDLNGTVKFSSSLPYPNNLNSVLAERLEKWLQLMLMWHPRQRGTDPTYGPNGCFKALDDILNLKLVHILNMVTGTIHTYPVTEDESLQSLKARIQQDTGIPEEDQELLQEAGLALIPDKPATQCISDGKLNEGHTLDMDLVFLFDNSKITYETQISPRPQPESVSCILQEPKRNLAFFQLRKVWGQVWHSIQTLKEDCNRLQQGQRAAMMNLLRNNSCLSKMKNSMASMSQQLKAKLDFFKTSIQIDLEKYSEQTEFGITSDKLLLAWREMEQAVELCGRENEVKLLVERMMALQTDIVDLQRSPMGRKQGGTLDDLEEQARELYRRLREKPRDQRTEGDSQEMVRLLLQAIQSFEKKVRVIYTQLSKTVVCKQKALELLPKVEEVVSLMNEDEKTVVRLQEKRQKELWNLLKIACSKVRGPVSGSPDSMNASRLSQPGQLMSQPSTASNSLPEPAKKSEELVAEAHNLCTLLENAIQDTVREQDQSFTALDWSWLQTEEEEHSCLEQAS

[8] = target: T3, Inhibitor of nuclear factor kappa-B kinase subunit beta (Homo sapiens); conditions: at 1 µM
[9] = target: T4, Inhibitor of nuclear factor kappa-B kinase subunit epsilon (Homo sapiens) (UniProt Q14164); conditions: at 0.1 µM
T4 sequence (whole entry): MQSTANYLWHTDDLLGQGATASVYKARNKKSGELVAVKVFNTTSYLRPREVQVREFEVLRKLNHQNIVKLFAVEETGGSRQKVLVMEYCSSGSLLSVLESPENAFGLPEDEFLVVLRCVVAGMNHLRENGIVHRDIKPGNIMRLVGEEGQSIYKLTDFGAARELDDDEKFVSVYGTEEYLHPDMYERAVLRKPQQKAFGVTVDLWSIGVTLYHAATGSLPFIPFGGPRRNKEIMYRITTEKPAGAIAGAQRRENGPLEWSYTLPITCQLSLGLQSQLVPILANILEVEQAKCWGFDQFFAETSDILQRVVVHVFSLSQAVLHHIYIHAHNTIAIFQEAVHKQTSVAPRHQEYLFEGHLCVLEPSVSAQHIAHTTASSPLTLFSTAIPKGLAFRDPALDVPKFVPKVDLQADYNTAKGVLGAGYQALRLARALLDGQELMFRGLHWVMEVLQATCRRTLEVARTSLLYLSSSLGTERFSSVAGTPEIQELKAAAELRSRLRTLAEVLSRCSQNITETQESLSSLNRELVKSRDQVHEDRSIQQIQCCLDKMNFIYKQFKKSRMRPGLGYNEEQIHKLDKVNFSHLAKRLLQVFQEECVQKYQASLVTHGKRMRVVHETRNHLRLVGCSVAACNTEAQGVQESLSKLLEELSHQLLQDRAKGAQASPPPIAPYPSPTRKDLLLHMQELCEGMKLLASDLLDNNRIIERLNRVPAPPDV

[10] = target: T4, Inhibitor of nuclear factor kappa-B kinase subunit epsilon (Homo sapiens); conditions: at 1 µM
[11] = target: T5, Serine/threonine-protein kinase Nek1 (Homo sapiens) (UniProt Q96PY6); conditions: at 0.1 µM
T5 sequence (whole entry): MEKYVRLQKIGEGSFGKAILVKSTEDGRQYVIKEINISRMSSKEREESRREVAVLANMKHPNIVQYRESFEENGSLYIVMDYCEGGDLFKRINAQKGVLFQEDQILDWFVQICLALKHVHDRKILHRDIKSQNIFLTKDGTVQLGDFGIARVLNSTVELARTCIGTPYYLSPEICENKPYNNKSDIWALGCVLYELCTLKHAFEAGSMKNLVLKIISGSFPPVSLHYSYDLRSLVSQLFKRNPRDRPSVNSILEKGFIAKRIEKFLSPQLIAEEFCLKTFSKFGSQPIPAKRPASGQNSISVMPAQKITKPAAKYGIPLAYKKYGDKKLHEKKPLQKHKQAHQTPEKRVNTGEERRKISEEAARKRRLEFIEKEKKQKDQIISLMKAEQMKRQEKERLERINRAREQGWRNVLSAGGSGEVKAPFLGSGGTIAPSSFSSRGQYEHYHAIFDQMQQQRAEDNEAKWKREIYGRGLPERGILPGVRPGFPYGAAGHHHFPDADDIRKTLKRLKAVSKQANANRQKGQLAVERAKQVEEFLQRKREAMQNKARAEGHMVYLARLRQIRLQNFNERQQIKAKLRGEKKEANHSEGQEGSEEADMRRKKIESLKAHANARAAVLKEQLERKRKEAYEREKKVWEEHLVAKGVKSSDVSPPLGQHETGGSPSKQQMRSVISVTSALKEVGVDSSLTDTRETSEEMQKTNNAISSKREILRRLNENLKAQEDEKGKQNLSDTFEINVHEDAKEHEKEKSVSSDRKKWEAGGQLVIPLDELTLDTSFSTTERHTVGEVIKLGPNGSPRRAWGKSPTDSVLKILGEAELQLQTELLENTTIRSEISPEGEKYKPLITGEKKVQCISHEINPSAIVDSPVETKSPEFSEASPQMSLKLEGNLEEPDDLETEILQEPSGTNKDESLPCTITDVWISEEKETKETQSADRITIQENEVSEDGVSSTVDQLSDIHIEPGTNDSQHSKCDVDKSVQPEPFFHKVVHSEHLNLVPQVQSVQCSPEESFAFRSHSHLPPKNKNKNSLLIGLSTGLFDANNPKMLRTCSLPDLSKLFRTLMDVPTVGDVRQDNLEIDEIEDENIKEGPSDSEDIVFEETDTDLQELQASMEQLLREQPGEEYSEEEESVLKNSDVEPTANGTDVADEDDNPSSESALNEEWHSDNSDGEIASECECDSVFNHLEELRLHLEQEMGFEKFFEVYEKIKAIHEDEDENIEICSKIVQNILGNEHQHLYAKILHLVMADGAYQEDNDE

[12] = target: T5, Serine/threonine-protein kinase Nek1 (Homo sapiens); conditions: at 1 µM
[13] = target: T6, Serine/threonine-protein kinase Nek2 (Homo sapiens) (UniProt P51955); conditions: at 0.1 µM
T6 sequence (whole entry): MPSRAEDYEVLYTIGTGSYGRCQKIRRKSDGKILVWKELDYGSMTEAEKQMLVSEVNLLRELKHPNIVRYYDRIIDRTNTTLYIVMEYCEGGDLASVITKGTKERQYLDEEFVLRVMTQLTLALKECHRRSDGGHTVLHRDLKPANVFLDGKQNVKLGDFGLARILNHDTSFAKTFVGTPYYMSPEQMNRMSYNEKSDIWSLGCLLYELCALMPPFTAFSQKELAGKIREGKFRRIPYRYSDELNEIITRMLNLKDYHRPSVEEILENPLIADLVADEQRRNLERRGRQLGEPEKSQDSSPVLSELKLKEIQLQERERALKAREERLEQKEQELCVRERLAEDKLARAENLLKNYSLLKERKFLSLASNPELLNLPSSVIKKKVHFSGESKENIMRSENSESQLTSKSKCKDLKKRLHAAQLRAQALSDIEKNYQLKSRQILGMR

[14] = target: T6, Serine/threonine-protein kinase Nek2 (Homo sapiens); conditions: at 1 µM
[15] = target: Serine/threonine-protein kinase Nek6 (Homo sapiens) (UniProt Q9HC98); conditions: at 0.1 µM
Sequence of Serine/threonine-protein kinase Nek6 (Homo sapiens) (Q9HC98 whole entry): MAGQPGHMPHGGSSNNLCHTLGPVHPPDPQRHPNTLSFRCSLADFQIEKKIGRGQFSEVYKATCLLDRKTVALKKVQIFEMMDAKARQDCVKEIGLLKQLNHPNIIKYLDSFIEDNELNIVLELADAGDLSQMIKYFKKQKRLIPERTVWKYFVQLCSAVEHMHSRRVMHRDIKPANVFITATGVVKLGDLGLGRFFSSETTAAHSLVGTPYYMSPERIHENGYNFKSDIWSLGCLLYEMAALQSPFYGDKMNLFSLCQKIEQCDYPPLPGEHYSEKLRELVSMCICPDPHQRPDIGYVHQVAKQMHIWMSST

[16] = target: Serine/threonine-protein kinase Nek6 (Homo sapiens) (UniProt Q9HC98); conditions: at 1 µM
[17] = target: Serine/threonine-protein kinase Nek7 (Homo sapiens) (UniProt Q8TDX7); conditions: at 0.1 µM
Sequence of Serine/threonine-protein kinase Nek7 (Homo sapiens) (Q8TDX7 whole entry, looked up): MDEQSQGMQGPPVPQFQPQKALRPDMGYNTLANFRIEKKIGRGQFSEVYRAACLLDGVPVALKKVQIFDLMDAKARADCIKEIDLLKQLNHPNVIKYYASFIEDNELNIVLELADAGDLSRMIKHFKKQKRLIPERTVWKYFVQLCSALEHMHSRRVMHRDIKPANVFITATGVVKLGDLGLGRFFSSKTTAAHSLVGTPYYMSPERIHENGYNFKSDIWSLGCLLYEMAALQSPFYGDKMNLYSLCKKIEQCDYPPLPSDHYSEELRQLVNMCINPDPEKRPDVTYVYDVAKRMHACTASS

[18] = target: Serine/threonine-protein kinase Nek7 (Homo sapiens) (UniProt Q8TDX7); conditions: at 1 µM
[19] = target: T7, Serine/threonine-protein kinase Nek9 (Homo sapiens) (UniProt Q8TD19); conditions: at 0.1 µM;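 also: reported value is the mean percent inhibition of NEK9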
T7 sequence (whole entry): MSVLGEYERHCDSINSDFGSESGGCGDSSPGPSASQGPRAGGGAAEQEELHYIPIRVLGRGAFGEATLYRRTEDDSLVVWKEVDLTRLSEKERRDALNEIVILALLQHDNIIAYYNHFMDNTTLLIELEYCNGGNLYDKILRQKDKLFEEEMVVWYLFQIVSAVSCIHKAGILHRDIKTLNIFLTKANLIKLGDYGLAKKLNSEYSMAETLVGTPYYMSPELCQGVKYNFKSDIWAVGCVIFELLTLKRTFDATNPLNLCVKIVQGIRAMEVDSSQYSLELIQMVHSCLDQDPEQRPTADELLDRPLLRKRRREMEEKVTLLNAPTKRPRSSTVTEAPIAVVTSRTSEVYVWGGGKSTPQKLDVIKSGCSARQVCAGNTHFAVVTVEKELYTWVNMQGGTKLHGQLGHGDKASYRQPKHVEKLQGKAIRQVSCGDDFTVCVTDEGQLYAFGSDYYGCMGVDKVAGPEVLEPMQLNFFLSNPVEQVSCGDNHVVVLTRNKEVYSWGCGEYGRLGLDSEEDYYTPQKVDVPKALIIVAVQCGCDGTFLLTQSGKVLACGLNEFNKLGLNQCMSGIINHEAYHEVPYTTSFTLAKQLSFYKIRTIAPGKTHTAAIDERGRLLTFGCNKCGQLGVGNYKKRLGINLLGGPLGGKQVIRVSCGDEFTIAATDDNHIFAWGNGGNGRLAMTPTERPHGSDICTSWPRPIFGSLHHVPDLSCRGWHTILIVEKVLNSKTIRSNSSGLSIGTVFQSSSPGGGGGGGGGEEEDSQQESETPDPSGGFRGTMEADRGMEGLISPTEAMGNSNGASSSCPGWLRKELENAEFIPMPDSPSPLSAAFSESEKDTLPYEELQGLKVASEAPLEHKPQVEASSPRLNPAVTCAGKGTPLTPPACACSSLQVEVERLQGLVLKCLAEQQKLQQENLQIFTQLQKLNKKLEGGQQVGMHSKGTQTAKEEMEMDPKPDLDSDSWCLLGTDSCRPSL

[20] = target: T2, Inhibitor of nuclear factor kappa-B kinase subunit alpha (Homo sapiens); conditions: at 1 µM

Sequence of Sphingosine kinase 1 (Homo sapiens) (Q9NYA1 whole entry): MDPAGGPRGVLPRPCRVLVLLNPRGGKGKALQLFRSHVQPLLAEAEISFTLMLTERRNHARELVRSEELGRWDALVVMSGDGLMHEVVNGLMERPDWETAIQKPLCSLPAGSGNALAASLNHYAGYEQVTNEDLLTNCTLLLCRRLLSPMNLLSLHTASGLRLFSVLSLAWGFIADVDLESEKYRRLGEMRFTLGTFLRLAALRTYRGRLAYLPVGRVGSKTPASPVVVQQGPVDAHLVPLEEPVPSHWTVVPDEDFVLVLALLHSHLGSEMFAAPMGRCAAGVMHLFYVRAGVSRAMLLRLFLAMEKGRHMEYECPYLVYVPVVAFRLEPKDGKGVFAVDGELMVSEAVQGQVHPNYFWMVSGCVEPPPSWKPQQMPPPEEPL

Structure (SMILES) | inhibition [1] [%] | inhibition [2] [%] | inhibition [3] [%] | inhibition [4] [%] | inhibition [5] [%] | inhibition [6] [%] | inhibition [7] [%] | inhibition [8] [%] | inhibition [9] [%] | inhibition [10] [%] | inhibition [11] [%] | inhibition [12] [%] | inhibition [13] [%] | inhibition [14] [%] | inhibition [15] [%] | inhibition [16] [%] | inhibition [17] [%] | inhibition [18] [%] | inhibition [19] [%] | inhibition [20] [%]
NC(=O)c1ccc(-c2nc(-c3ccccn3)c(-c3ccc4c(c3)OCO4)[nH]2)cc1 | -3.93 | -0.17 | -0.84 | 2.1 | 4.61 | 7.62 | 3.19 | 3.61 | 3.15 | 4.06 | 1.34 | 3.26 | 2.44 | 2.69 | 2.04 | 4.68 | 2.26 | 1.68 | 6.53 | 
COc1ccc(-c2coc3ncnc(N)c23)cc1 | 2.86 | 1.04 | -0.88 | 4.06 | -2.3 | 4.01 | 10.3 | 9.84 | 5.67 | 4.6 | 2.17 | 2.92 | 4.88 | 4.8 | 1.43 | 2.31 | 6.65 | 4.79 | 6.76 | -4.53
